From PubChem BioAssay AID1159580 (chemical genetic matrix, 2015)
Values joined by “and” are separate entries in the source; they are usually repeats but may differ in a detail not shown here. Equal values may be shown once. About 2,000 (36%) of roughly 5,500 compounds were called active. Inconclusive results (about 18%) are left out. No stated cut-off is given here; in the data, active means normalized growth mostly below about 0.91 (no sharp cut-off); inconclusive means no clear call, values can overlap the other calls; inactive means mostly above about 0.92. This is one part of the list. Where a SMILES comes first, the peptide text is derived from it. Bridges are numbered along the chain shown (N, C = ends). [ ]: non-standard residue; d: D form. The star is where a group is joined. ξ: configuration not given here. ξDab(CH2SO3H) = NC(CCNCS(=O)(=O)O)C(=O)O; Heptanoyl(6-Me) = CC(C)CCCCC(=O)*; Dab = NCC[CH](N)C(=O)O

Assay: chemical genetic growth profiling, strain panel (AID 1159580);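 further: tested at 20 µM; growth read once vehicle control cultures reached saturation at 30 °C; 1 = growth at the plate median or of vehicle wells; lower values mean less growth of the strain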
Details: S. cerevisiae deletion strains, growth OD

Measured: normalized growth

CCC(C)C1NC(=O)C(CCNCS(=O)(=O)O)NC(=O)C(NC(=O)C(CCNCS(=O)(=O)O)NC(=O)C(NC(=O)C(CCNCS(=O)(=O)O)NC(=O)CCCCC(C)C)C(C)O)CCNC(=O)C(C(C)O)NC(=O)C(CCNCS(=O)(=O)O)NC(=O)C(CCNCS(=O)(=O)O)NC(=O)C(C(C)CC)NC1=O (stereo unspecified) ({Heptanoyl(6-Me)}-[ξDab(CH2SO3H)]T[ξDab(CH2SO3H)][Dab][ξDab(CH2SO3H)]II[ξDab(CH2SO3H)][ξDab(CH2SO3H)]T; lactam 4-C; configuration not given here)
inactive: locus YAL013W, strain DEP1, hits give low values 1 | locus YAL021C, strain ccr4, hits give low values 0.93 | locus YAL026C, strain drs2, hits give low values 0.989 | locus YAL030W, strain snc1, hits give low values 0.99 | locus YBL061C, strain skt5, hits give low values 0.981 | locus YBR009C, strain hhf1, hits give low values 0.971 | locus YBR021W, strain FUR4, hits give low values 1.02 | locus YBR023C, strain chs3, hits give low values 0.985 | locus YBR171W, strain sec66, hits give low values 0.995 | locus YBR229C, strain ROT2, hits give low values 0.987 | locus YBR231C, strain swc5, hits give low values 1 | locus YBR279W, strain paf1, hits give low values 1 | locus YCL011C, strain gbp2, hits give low values 0.996 | locus YCL016C, strain dcc1, hits give low values 0.994 | locus YCL029C, strain bik1, hits give low values 0.955 | locus YCL061C, strain MRC1, hits give low values 0.996 | locus YCL069W, strain vba3, hits give low values 0.978 | locus YCR088W, strain abp1, hits give low values 0.976 | locus YDL005C, strain med2, hits give low values 1.01 | locus YDL035C, strain GPR1, hits give low values 0.989 | locus YDL040C, strain nat1, hits give low values 0.972 | locus YDL074C, strain BRE1, hits give low values 1 | locus YDL101C, strain DUN1, hits give low values 0.992 | locus YDL134C, strain PPH21, hits give low values 0.993 | locus YDL185W, strain tfp1, hits give low values 0.935 | locus YDL192W, strain arf1, hits give low values 0.965 | locus YDR001C, strain nth1, hits give low values 0.992 | locus YDR069C, strain doa4, hits give low values 0.961 | locus YDR101C, strain arx1, hits give low values 0.983 | locus YDR137W, strain rgp1, hits give low values 1.03 | locus YDR150W, strain NUM1, hits give low values 0.97 | locus YDR159W, strain sac3, hits give low values 0.95 | locus YDR162C, strain NBP2, hits give low values 0.98 | locus YDR195W, strain ref2 0.946 | locus YDR297W, strain sur2, hits give low values 0.998 | locus YDR318W, strain mcm21, hits give low values 0.956 | locus YDR334W, strain swr1, hits give low values 0.959 | locus YDR335W, strain msn5, hits give low values 0.984 | locus YDR388W, hits give low values 0.972 | locus YDR392W, strain spt3, hits give low values 1.02 | locus YDR502C, strain sam2, hits give low values 0.976 | locus YEL003W, strain gim4, hits give low values 0.996 | locus YEL037C, strain rad23, hits give low values 0.969 | locus YEL061C, strain CIN8 (second series), hits give low values 0.978 | locus YEL061C, strain CIN8, hits give low values 0.982 | locus YER015W, strain faa2, hits give low values 0.996 | locus YER016W, strain bim1, hits give low values 0.997 | locus YER110C, hits give low values 0.98 | locus YER111C, strain swi4, hits give low values 1 | locus YER155C, strain BEM2 (second series), hits give low values 1.01 | locus YER155C, strain BEM2, hits give low values 0.984 | locus YER167W, strain BCK2, hits give low values 0.964 | locus YFR010W, strain ubp6, hits give low values 0.979 | locus YGL078C, strain dbp3, hits give low values 0.968 | locus YGL086W, strain mad1, hits give low values 0.972 | locus YGL167C, strain pmr1, hits give low values 0.967 | locus YGL173C, strain kem1, hits give low values 0.984 | locus YGL227W, strain vid30, hits give low values 0.988 | locus YGL240W, strain doc1, hits give low values 1 | locus YGL248W, strain PDE1, hits give low values 0.988 | locus YGL253W, strain hxk2, hits give low values 0.993 | locus YGR078C, strain PAC10, hits give low values 0.999 | locus YGR135W, strain pre9, hits give low values 0.988 | locus YGR229C, strain SMI1, hits give low values 1.01 | locus YGR252W, strain gcn5, hits give low values 1.1 | locus YHR013C, strain ard1, hits give low values 0.978 | locus YHR027C, strain rpn1, hits give low values 1 | locus YHR030C, strain SLT2, hits give low values 0.98 and 1.01 | locus YHR079C, strain IRE1 (second series), hits give low values 0.966 | locus YHR079C, strain IRE1, hits give low values 0.971 | locus YHR094C, strain hxt1, hits give low values 0.952 | locus YHR129C, strain ARP1, hits give low values 0.98 | locus YHR142W, strain chs7, hits give low values 0.982 | locus YHR200W, strain rpn10, hits give low values 0.951 | locus YIL066C, strain RNR3, hits give low values 0.977 | locus YIL073C, strain SPO22, hits give low values 0.975 | locus YIL125W, strain kgd1, hits give low values 0.969 | locus YIR030C, strain dcg1, hits give low values 0.967 | locus YJL092W, strain hpr5, hits give low values 0.987 | locus YJL095W, strain BCK1 (second series), hits give low values 0.987 | locus YJL095W, strain BCK1, hits give low values 0.974 and 0.981 | locus YJL115W, strain asf1, hits give low values 0.975 | locus YJL129C, strain trk1, hits give low values 1.08 | locus YJL134W, strain LCB3, hits give low values 0.976 | locus YJL154C, strain vps35, hits give low values 0.98 | locus YJL164C, strain tpk1, hits give low values 0.994 | locus YJL166W, strain qcr8, hits give low values 0.986 | locus YJL168C, strain set2, hits give low values 0.966 | locus YJL187C, strain SWE1 (second series), hits give low values 0.978 | locus YJR043C, strain POL32, hits give low values 1 | locus YJR066W, strain TOR1, hits give low values 0.97
